Measurements from PubChem BioAssay (NCATS).
Inconclusive results are not listed. Active and inactive are the calls of the source. The call rests on the fitted dose curve; in most records, active means well fitted curve in the direction sought with a large enough effect; inconclusive means small, poorly fitted or top-dose-only effect, or another doubt; inactive means no such curve, though single readings can be large; an effect the other way counts as inactive or inconclusive.

Assays:
[1] = qHTS assay for measurement of the activity of small molecule inhibitors on Zika virus induced Caspase-3 activity in human iPSC derived neural progenitor cells (hNPCs) (AID 1224857); further: nearly all actives have a fitted effect of over 65% in size
How it was run: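 Pretreat hNPCs with compound 1 h; infect ZIKV 2 FFU/cell; 6 h 37 C, 5% CO2; Caspase-Glo 3/7, 30 min RT; luminescence; normalize to no-virus and virus-only wells.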

[2] = qHTS assay for measurement of the activity of small molecule inhibitors on Zika virus induced Caspase-3 activity in human astrocytoma cells (AID 1224859)
How it was run: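 Human SNB-19 astrocytoma cells in RPMI 1640 with 10% FBS receive compound one hour ahead of Zika virus at 2 FFU/cell. After 6 h infection, caspase-3/7 activity is detected by Caspase-Glo luminescence.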

[3] = qHTS assay to identify small molecule inhibitors of chordoma cells - UCH-1 (AID 1259355); further: nearly all actives have a fitted effect of over 55% in size
How it was run: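 Seed 800 cells per well; incubate overnight at 37 C, 5% CO2. Add test compounds (15 concentrations), then the auranofin–topoisomerase-agent combination. Incubate 48hr, add CellTiter-Glo, wait 30min, read luminescence.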

[4] = P-glycoprotein substrates identified in KB-8-5-11 adenocarcinoma cell line, qHTS therapeutic library screen (AID 1346987); conditions: outcome: dose series up to 44.5 µM; further: series mostly up to about 44 µM; nearly all actives have a fitted effect of over 65% in size
How it was run: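 Steps: plate 500 KB-8-5-11 cells/well in DMEM + 10% FCS (colchicine removed); pin compounds in dose-response; incubate 72 h, 37 degree C, 5% CO2; add CellTiter-Glo, 5 min; read luminescence.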

[5] = NS1 protein of Zika virus - qHTS assay to identify small molecule inhibitors in human HEK 293 cells (AID 1347053); further: series mostly up to about 46 µM; nearly all actives have a fitted effect of over 55% in size
How it was run: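 Following 20 h seeding, HEK 293 cells took compound, then 1 h later ZIKV MR766 (MOI = 0.5). Incubation ran 24 h at 37 C before TR-FRET detection of NS1; a drop in signal indicates inhibition.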

[6] = qHTS of pediatric cancer cell lines to identify multiple opportunities for drug repurposing: Primary screen for TC32 cells (AID 1347089); further: nearly all actives have a fitted effect of over 60% in size
How it was run: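 TC32 cells, 500-1,000/well in growth medium, compound-treated 48 h at 37 °C; viability from CellTiter-Glo luminescence. Primary screen: MIPE 11-point (0.78 nM–46 µM final), NPC 8-point (0.59 nM–46 µM final); confirmatory at 11-point dilutions.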

[7] = qHTS of pediatric cancer cell lines to identify multiple opportunities for drug repurposing: Primary screen for DAOY cells (AID 1347090); further: series mostly up to about 46 µM; nearly all actives have a fitted effect of over 55% in size
How it was run: (§1)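 Cell viability, CellTiter-Glo luminescence; 500-1,000 cells/well, 8- or 11-point titration, 48 h compound exposure at 37 degrees C, 5% CO2. Controls: DMSO neutral, bortezomib 2.3 µM final as positive.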

[8] = qHTS of pediatric cancer cell lines to identify multiple opportunities for drug repurposing: Primary screen for SJ-GBM2 cells (AID 1347091)
How it was run: as §1

[9] = qHTS of pediatric cancer cell lines to identify multiple opportunities for drug repurposing: Primary screen for A673 cells (AID 1347092); further: nearly all actives have a fitted effect of over 45% in size
How it was run: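 A673 cells (500-1,000 cells/well) were treated 48 hours at 37 degrees C with compounds at 11-point (0.78 nM to 46 µM) or 8-point (0.59 nM to 46 µM) dilutions. Viability read by CellTiter-Glo luminescence; concentration-response curves fitted.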

[10] = qHTS of pediatric cancer cell lines to identify multiple opportunities for drug repurposing: Primary screen for SK-N-MC cells (AID 1347093); further: series mostly up to about 46 µM
How it was run: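 Metabolically active cells were quantified by ATP-dependent luminescence (CellTiter-Glo, 15 min at room temperature) following 48 h treatment. Cells had been plated at 500-1,000 per well and settled for 5 h beforehand.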

[11] = qHTS of pediatric cancer cell lines to identify multiple opportunities for drug repurposing: Primary screen for BT-37 cells (AID 1347094); further: series mostly up to about 57 µM
How it was run: (§2)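 Readout: CellTiter-Glo luminescence, 48 h treatment. Controls DMSO (neutral) and bortezomib 2.3 µM final (positive). Potency and efficacy taken from primary-screen concentration-response curves.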

[12] = qHTS of pediatric cancer cell lines to identify multiple opportunities for drug repurposing: Primary screen for NB-EBc1 cells (AID 1347095)
How it was run: as §2

[13] = qHTS of pediatric cancer cell lines to identify multiple opportunities for drug repurposing: Primary screen for U-2 OS cells (AID 1347096); further: nearly all actives have a fitted effect of over 50% in size
How it was run: (§3)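 Cells (500-1,000/well) rested 5 h, then received compounds for 48 h; metabolically active cells were measured by CellTiter-Glo luminescence. Final concentrations spanned up to 46 µM (MIPE, 11-point) or 0.59 nM-46 µM (NPC, 8-point) in primary screens, 11-point in follow-ups.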

[14] = qHTS of pediatric cancer cell lines to identify multiple opportunities for drug repurposing: Primary screen for Saos-2 cells (AID 1347097); further: nearly all actives have a fitted effect of over 40% in size
How it was run: as §2

[15] = qHTS of pediatric cancer cell lines to identify multiple opportunities for drug repurposing: Primary screen for SK-N-SH cells (AID 1347098); further: nearly all actives have a fitted effect of over 65% in size
How it was run: as §3

[16] = qHTS assay to identify small molecule inhibitors of chordoma cells - UCH-2 (AID 1259356); further: series mostly up to about 46 µM

Measured: Potency

O=S1(=O)OC(c2ccc(O)cc2)(c2ccc(O)cc2)c2ccccc21
not listed: [15] | [16]
inactive: all other assays above

CCN[C@H]1CN(CCCOC)S(=O)(=O)c2sc(S(N)(=O)=O)cc21
not listed: [12] | [16]
inactive: all other assays above

NC(=O)c1ccc([N+](=O)[O-])cc1Cl
not listed: [10] | [16]
inactive: all other assays above

O=C(c1ccccc1)C(O)c1ccccc1 (centres undefined)
not listed: [6] | [14] | [16]
inactive: all other assays above

CC(C)NC[C@@H](O)COc1ccc(CC(N)=O)cc1
not listed: [16]
inactive: all other assays above

O=C(CCBr)N1CCN(C(=O)CCBr)CC1
not listed: [4] | [12] | [15] | [16]
inactive: all other assays above

C[N+](C)(C)CC[N+]1(C)Cc2c(Cl)c(Cl)c(Cl)c(Cl)c2C1
not listed: [4] | [9] | [12] | [16]
inactive: all other assays above

CN(C(=O)c1c(O)c2ccccc2n(C)c1=O)c1ccccc1
not listed: [4] | [16]
inactive: all other assays above

Cn1c([N+](=O)[O-])cnc1COC(N)=O
not listed: [9] | [16]
inactive: all other assays above

O=C(O)Cc1ccc(CCNS(=O)(=O)c2ccc(Cl)cc2)cc1
not listed: [10] | [15] | [16]
inactive: all other assays above

O=c1[nH]cnc2nc[nH]c12
not listed: [8] | [9] | [12] | [16]
inactive: all other assays above

C[C@@H](c1ncncc1F)C(O)(Cn1cncn1)c1ccc(F)cc1F (some centres undefined)
not listed: [16]
inactive: all other assays above

O=C(/C=C/c1ccc(O)c(O)c1)O[C@@H]1C[C@@](OC(=O)/C=C/c2ccc(O)c(O)c2)(C(=O)O)C[C@@H](O)[C@@H]1O
not listed: [9] | [16]
inactive: all other assays above

CCCOC(=O)c1ccc(N)cc1
not listed: [16]
inactive: all other assays above

CC1(C)S[C@@H]2[C@H](NC(=O)C(C(=O)O)c3ccccc3)C(=O)N2[C@H]1C(=O)O (some centres undefined)
not listed: [16]
inactive: all other assays above

Cc1cc(OI)c(C(C)C)cc1-c1cc(C(C)C)c(OI)cc1C
not listed: [16]
inactive: all other assays above

CCOC(=O)OC(C)OC(=O)[C@@H]1N2C(=O)[C@@H](NC(=O)[C@H](N)c3ccccc3)[C@H]2SC1(C)C (some centres undefined)
not listed: [4] | [15] | [16]
inactive: all other assays above

CC(=O)N[C@H]1[C@H]([C@H](O)[C@H](O)CO)OC(C(=O)O)=C[C@@H]1N=C(N)N
not listed: [2]
inactive: all other assays above
